# Reference: PubChem BioAssay (NCI)
# About 79,000 compounds went through this panel and 15% of them were active in at least one assay; those are over-represented in the sample as a whole. Values without a mark were called inactive. The source made the active and inactive calls. No stated cut-off is given here; in the data, active means growth inhibition above about 70%; inactive means the rest.
# Columns and labels:
# [1] = NCI Yeast Anticancer Drug Screen. Data for the wt1 strain (AID 149);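 further: 0% = growth of vehicle-treated wt1 cultures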; conditions: S. cerevisiae wt1 strain (SPY 50644) growth inhibition, hits give high values
# Outline: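 Readout: yeast growth inhibition, normalised to vehicle controls, in the wt1 strain exposed to test compounds.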
# [2] = NCI Yeast Anticancer Drug Screen. Data for the rad50EPP+ strain (AID 151);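 further: 0% = growth of vehicle-treated control cultures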; conditions: S. cerevisiae rad50 mutant strain, hits give high values
# Outline: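 Compounds were applied to the rad50EPP+ yeast strain, which bears a defined DNA repair alteration, and growth inhibition was determined relative to vehicle-treated cultures.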
# [3] = NCI Yeast Anticancer Drug Screen. Data for the mgt1 strain (AID 153); conditions: S. cerevisiae mgt1 mutant growth inhibition, hits give high values
# Outline: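 Strain: mgt1 yeast, one of a set carrying defined DNA damage repair or cell cycle control alterations. Compound-treated growth compared with vehicle.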
# [4] = NCI Yeast Anticancer Drug Screen. Data for the rad50 strain (AID 155);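 further: 0% = growth of vehicle-only cultures of the same strain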; conditions: S. cerevisiae rad50 strain growth inhibition, hits give high values
# Outline: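 Compounds were tested on a yeast strain with an engineered DNA damage repair alteration; the reported value is growth inhibition normalised to vehicle treatment.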
# [5] = NCI Yeast Anticancer Drug Screen. Data for the mec2-1 strain (AID 157); conditions: S. cerevisiae mec2-1 strain, hits give high values
# Outline: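 Strain: mec2-1 (DNA repair/cell cycle alteration). Compound exposure, then growth measured; inhibition expressed relative to vehicle.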
# [6] = NCI Yeast Anticancer Drug Screen. Data for the rad14 strain (AID 159);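 further: 0% = growth of vehicle-treated control cultures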; conditions: S. cerevisiae rad14 strain growth inhibition, hits give high values
# Outline: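 Compound-treated yeast with a defined DNA-repair lesion; growth inhibition normalised to vehicle-treated cultures.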
# [7] = NCI Yeast Anticancer Drug Screen. Data for the sgs1 mgt1 strain (AID 161);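 further: 0% = growth of cultures given vehicle only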; conditions: S. cerevisiae sgs1 mgt1 strain, hits give high values
# Outline: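 Test agents were incubated with a DNA-repair-mutant yeast strain. Growth was then read and compared against vehicle-treated controls.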
# [8] = NCI Yeast Anticancer Drug Screen. Data for the CLN2oe strain (AID 163);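 further: 0% = growth of vehicle-only control cultures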; conditions: S. cerevisiae CLN2oe strain, hits give high values
# Outline: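 Growth of a genetically modified yeast strain is measured after compound exposure and compared with cultures given vehicle alone.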
# [9] = NCI Yeast Anticancer Drug Screen. Data for the cln2 rad14 strain (AID 165);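 further: 0% = growth equal to vehicle treated cultures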; conditions: S. cerevisiae cln2 rad14 strain, hits give high values
# Outline: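 Compounds are applied to the cln2 rad14 yeast strain, and growth is then compared with that of vehicle-treated cultures to give inhibition.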
# [10] = NCI Yeast Anticancer Drug Screen. Data for the bub3 strain (AID 167); conditions: S. cerevisiae bub3 mutant strain, hits give high values
# Outline: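 Growth of a checkpoint-deficient yeast mutant is measured after compound exposure. Values represent inhibition relative to vehicle.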
# [11] = NCI Yeast Anticancer Drug Screen. Data for the wt2 strain (AID 169);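 further: 0% = growth of vehicle-treated yeast cultures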; conditions: S. cerevisiae wt2 strain growth inhibition, hits give high values
# Outline: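 This strain belongs to a panel of yeast strains with defined genetic alterations in DNA damage repair or cell cycle control. Compounds are applied, and growth inhibition is measured against vehicle-treated cultures.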
# [12] = NCI Yeast Anticancer Drug Screen. Data for the mlh1 strain (AID 171);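 further: 0% = growth of vehicle-treated control cultures of the same strain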; conditions: S. cerevisiae mlh1 strain growth inhibition, hits give high values
# Outline: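 Growth of the mutant yeast strain after compound exposure, expressed as inhibition relative to vehicle-only controls.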
# [13] = NCI Yeast Anticancer Drug Screen. Data for the sgs1 strain (AID 173);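 further: 0% = growth of vehicle-only control cultures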; conditions: S. cerevisiae sgs1 mutant, hits give high values
# Outline: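 Growth of a yeast strain bearing a defined genetic alteration is measured after compound treatment. Inhibition is expressed relative to vehicle-only controls.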
# [14] = NCI Yeast Anticancer Drug Screen. Data for the mlh1 rad18 strain (AID 175); conditions: S. cerevisiae mlh1 rad18 strain growth inhibition, hits give high values
# Outline: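 Read-out is yeast growth inhibition, calculated against vehicle-only controls. The compound was applied to a strain engineered with DNA damage repair alterations.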
# [15] = NCI Yeast Anticancer Drug Screen. Data for the rad18 strain (AID 177); conditions: S. cerevisiae rad18 mutant growth inhibition, hits give high values
# Outline: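 Growth of the mutant yeast strain after compound exposure, normalised to vehicle-only cultures.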
# [16] = at 5.0 µM (retest, dose inferred, filed as 0.5)
# [17] = at 50.0 µM (retest, dose inferred, filed as 5.0)
structure (smiles),measurement,setting,value
CCCCCCCCCCCCCCCCOCC(Cl)COP(=O)(O)OP(=O)(O)OCC1OC(n2cnc3c(N)ncnc32)C(O)C1O (stereo unspecified),growth inhibition,[1]; at 1.2 µM,21%
same,growth inhibition,[1]; at 3.7 µM,35%
same,growth inhibition,[1]; at 11.0 µM,46%
same,growth inhibition,[1]; at 33.0 µM,54%
same,growth inhibition,[1]; at 100.0 µM,51%
same,growth inhibition,[2]; at 1.2 µM,20%
same,growth inhibition,[2]; at 3.7 µM,24%
same,growth inhibition,[2]; at 11.0 µM,43%
same,growth inhibition,[2]; at 33.0 µM,67%
same,growth inhibition,[2]; at 100.0 µM,97% (active)
same,growth inhibition,[3]; at 1.2 µM,15%
same,growth inhibition,[3]; at 3.7 µM,14%
same,growth inhibition,[3]; at 11.0 µM,55%
same,growth inhibition,[3]; at 33.0 µM,68%
same,growth inhibition,[3]; at 100.0 µM,85% (active)
same,growth inhibition,[4]; at 1.2 µM,14%
same,growth inhibition,[4]; at 3.7 µM,28%
same,growth inhibition,[4]; [16],49%
same,growth inhibition,[4]; at 11.0 µM,75% (active)
same,growth inhibition,[4]; at 33.0 µM,86% (active)
same,growth inhibition,[4]; [17],93% (active)
same,growth inhibition,[4]; at 50.0 µM,54.4%
same,growth inhibition,[4]; at 100.0 µM,86% (active)
same,growth inhibition,[5]; at 1.2 µM,14%
same,growth inhibition,[5]; at 3.7 µM,6%
same,growth inhibition,[5]; [16],36%
same,growth inhibition,[5]; at 11.0 µM,19%
same,growth inhibition,[5]; at 33.0 µM,11%
same,growth inhibition,[5]; [17],73% (active)
same,growth inhibition,[5]; at 50.0 µM,33.4%
same,growth inhibition,[5]; at 100.0 µM,47%
same,growth inhibition,[6]; at 1.2 µM,10%
same,growth inhibition,[6]; at 3.7 µM,6%
same,growth inhibition,[6]; at 11.0 µM,29%
same,growth inhibition,[6]; at 33.0 µM,35%
same,growth inhibition,[6]; at 100.0 µM,46%
same,growth inhibition,[7]; [16],74% (active)
same,growth inhibition,[7]; [17],96% (active)
same,growth inhibition,[7]; at 50.0 µM,88.4% (active)
same,growth inhibition,[8]; at 1.2 µM,2%
same,growth inhibition,[8]; at 3.7 µM,2%
same,growth inhibition,[8]; at 11.0 µM,-4%
same,growth inhibition,[8]; at 33.0 µM,24%
same,growth inhibition,[8]; at 100.0 µM,31%
same,growth inhibition,[9]; [16],24%
same,growth inhibition,[9]; [17],79% (active)
same,growth inhibition,[9]; at 50.0 µM,-30.4%
same,growth inhibition,[10]; at 1.2 µM,-12%
same,growth inhibition,[10]; at 3.7 µM,-25%
same,growth inhibition,[10]; [16],10%
same,growth inhibition,[10]; at 11.0 µM,-8%
same,growth inhibition,[10]; at 33.0 µM,9%
same,growth inhibition,[10]; [17],73% (active)
same,growth inhibition,[10]; at 50.0 µM,28.2%
same,growth inhibition,[10]; at 100.0 µM,39%
same,growth inhibition,[11]; at 1.2 µM,-2%
same,growth inhibition,[11]; at 3.7 µM,-3%
same,growth inhibition,[11]; at 11.0 µM,11%
same,growth inhibition,[11]; at 33.0 µM,19%
same,growth inhibition,[11]; at 100.0 µM,57%
same,growth inhibition,[12]; at 1.2 µM,10%
same,growth inhibition,[12]; at 3.7 µM,-1%
same,growth inhibition,[12]; at 11.0 µM,53%
same,growth inhibition,[12]; at 33.0 µM,63%
same,growth inhibition,[12]; at 100.0 µM,78% (active)
same,growth inhibition,[13]; at 1.2 µM,40%
same,growth inhibition,[13]; at 3.7 µM,64%
same,growth inhibition,[13]; at 11.0 µM,93% (active)
same,growth inhibition,[13]; at 33.0 µM,95% (active)
same,growth inhibition,[13]; at 100.0 µM,92% (active)
same,growth inhibition,[14]; [16],36%
same,growth inhibition,[14]; [17],92% (active)
same,growth inhibition,[14]; at 50.0 µM,48%
same,growth inhibition,[15]; at 1.2 µM,-4%
same,growth inhibition,[15]; at 3.7 µM,0%
same,growth inhibition,[15]; at 11.0 µM,22%
same,growth inhibition,[15]; at 33.0 µM,39%
same,growth inhibition,[15]; at 100.0 µM,59%
COc1ccc(C(=O)NCCN(C)C)c2nc3ccccc3cc12,growth inhibition,[1]; at 1.2 µM,-11%
same,growth inhibition,[1]; at 3.7 µM,21%
same,growth inhibition,[1]; at 11.0 µM,-2%
same,growth inhibition,[1]; at 33.0 µM,-6%
same,growth inhibition,[1]; at 100.0 µM,39%
same,growth inhibition,[2]; at 1.2 µM,13%
same,growth inhibition,[2]; at 3.7 µM,46%
same,growth inhibition,[2]; at 11.0 µM,63%
same,growth inhibition,[2]; at 33.0 µM,90% (active)
same,growth inhibition,[2]; at 100.0 µM,96% (active)
same,growth inhibition,[3]; at 1.2 µM,7%
same,growth inhibition,[3]; at 3.7 µM,19%
same,growth inhibition,[3]; at 11.0 µM,14%
same,growth inhibition,[3]; at 33.0 µM,17%
same,growth inhibition,[3]; at 100.0 µM,67%
same,growth inhibition,[4]; at 1.2 µM,45%
same,growth inhibition,[4]; at 3.7 µM,77% (active)
same,growth inhibition,[4]; [16],73% (active)
same,growth inhibition,[4]; at 11.0 µM,93% (active)
same,growth inhibition,[4]; at 33.0 µM,95% (active)
same,growth inhibition,[4]; [17],95% (active)
same,growth inhibition,[4]; at 50.0 µM,82.5% (active)
same,growth inhibition,[4]; at 100.0 µM,94% (active)
same,growth inhibition,[5]; at 1.2 µM,18%
same,growth inhibition,[5]; at 3.7 µM,17%
same,growth inhibition,[5]; [16],14%
same,growth inhibition,[5]; at 11.0 µM,18%
same,growth inhibition,[5]; at 33.0 µM,30%
same,growth inhibition,[5]; [17],59%
same,growth inhibition,[5]; at 50.0 µM,71.2% (active)
same,growth inhibition,[5]; at 100.0 µM,80% (active)
same,growth inhibition,[6]; at 1.2 µM,7%
same,growth inhibition,[6]; at 3.7 µM,3%
same,growth inhibition,[6]; at 11.0 µM,-9%
same,growth inhibition,[6]; at 33.0 µM,10%
same,growth inhibition,[6]; at 100.0 µM,57%
same,growth inhibition,[7]; [16],18%
same,growth inhibition,[7]; [17],39%
same,growth inhibition,[7]; at 50.0 µM,30.6%
same,growth inhibition,[8]; at 1.2 µM,29%
same,growth inhibition,[8]; at 3.7 µM,26%
same,growth inhibition,[8]; at 11.0 µM,29%
same,growth inhibition,[8]; at 33.0 µM,41%
same,growth inhibition,[8]; at 100.0 µM,73% (active)
same,growth inhibition,[9]; [16],17%
same,growth inhibition,[9]; [17],25%
same,growth inhibition,[9]; at 50.0 µM,10.7%
same,growth inhibition,[10]; at 1.2 µM,12%
same,growth inhibition,[10]; at 3.7 µM,11%
same,growth inhibition,[10]; [16],22%
same,growth inhibition,[10]; at 11.0 µM,9%
same,growth inhibition,[10]; at 33.0 µM,9%
same,growth inhibition,[10]; [17],36%
same,growth inhibition,[10]; at 50.0 µM,-31.9%
same,growth inhibition,[10]; at 100.0 µM,41%
same,growth inhibition,[11]; at 1.2 µM,-16%
same,growth inhibition,[11]; at 3.7 µM,-8%
same,growth inhibition,[11]; at 11.0 µM,-15%
same,growth inhibition,[11]; at 33.0 µM,-8%
same,growth inhibition,[11]; at 100.0 µM,90% (active)
same,growth inhibition,[12]; at 1.2 µM,26%
same,growth inhibition,[12]; at 3.7 µM,23%
same,growth inhibition,[12]; at 11.0 µM,18%
same,growth inhibition,[12]; at 33.0 µM,29%
same,growth inhibition,[12]; at 100.0 µM,75% (active)
same,growth inhibition,[13]; at 1.2 µM,15%
same,growth inhibition,[13]; at 3.7 µM,16%
same,growth inhibition,[13]; at 11.0 µM,10%
same,growth inhibition,[13]; at 33.0 µM,10%
same,growth inhibition,[13]; at 100.0 µM,62%
same,growth inhibition,[14]; [16],19%
same,growth inhibition,[14]; [17],64%
same,growth inhibition,[14]; at 50.0 µM,19.6%
same,growth inhibition,[15]; at 1.2 µM,19%
same,growth inhibition,[15]; at 3.7 µM,17%
same,growth inhibition,[15]; at 11.0 µM,11%
same,growth inhibition,[15]; at 33.0 µM,-5%
same,growth inhibition,[15]; at 100.0 µM,66%
